Values joined by “and” are separate entries in the source; they are usually repeats but may differ in a detail not shown here. Identical values can stand only once. Results filed as inconclusive are left out. The source holds several records for some structures; these can differ, active in one and inactive in another. Active and inactive are the calls of the source. Rule for the calls, unless noted: active = hit-call score of the fitted dose curve at least 0.9, where 1 is the maximum; inactive = score below 0.9.
How the values were obtained:
[1] = read-out: Collagen I, COL1A1 (gene 1277); assay: BSK_MyoF_CollagenI: BioMAP Diversity Plus: MyoF Assay for Collagen I Biomarker Activity (AID 2284238); conditions: primary human lung fibroblasts
Method in brief: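 Human lung fibroblasts were exposed to test chemical for 24 h, then Collagen I was quantified by ELISA. Activity was fitted in the increasing direction against DMSO as the negative control and baseline.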

[2] = read-out: Collagen III, COL3A1 (gene 1281); assay: BSK_MyoF_CollagenIII: BioMAP Diversity Plus: MyoF Assay for Collagen III Biomarker Activity (AID 2284239); conditions: primary human lung fibroblasts
Method in brief: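 Human lung fibroblasts were dosed with chemicals and, 24 hours later, collagen III was measured by ELISA. Activity was fitted in the positive direction against the DMSO negative-control baseline.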

[3] = CCTE_Mundy_HCI_hNP1_CellTiter: CCTE's Cell Titer-Glo 2 Assay in human neuroprogenitor cells for Viability, Mundy Lab (AID 2284241; active = hit-call score of the fitted dose curve at least 0.9, where 1 is the maximum)
Method in brief: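 Viability read as luminescent ATP content (CellTiter-Glo, 30 min room temperature) twenty-four hours after dosing, relative to DMSO. Cells: WA09-derived hNP1 neuroprogenitors on poly-L-ornithine/laminin, plated 40 to 44 hours before chemical.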

[4] = read-out: Interleukin 17F (IL17F), IL17F (gene 112744); assay: BSK_BT_xIL17F: BioMAP Diversity Plus: BT Assay for Interleukin 17F (IL17F) Biomarker Activity (AID 2284243); conditions: primary human B cells with PBMC
Method in brief: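 B cell/PBMC co-culture (human primary), 24 h compound exposure; sIL-17F by Luminex xMAP; gain-of-signal fit vs DMSO baseline.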

[5] = read-out: Actin alpha 1 (ACTA1), ACTA1 (gene 58); assay: BSK_MyoF_ACTA1: BioMAP Diversity Plus: MyoF Assay for Actin alpha 1 (ACTA1) Biomarker Activity (AID 2284244); conditions: primary human lung fibroblasts
Method in brief: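 alpha-SMA levels read by ELISA against DMSO baseline, 24 h post-dose, in primary human lung fibroblasts. Parallel cultures stained with 0.1% SRB after 10% TCA fixation (560 nm) to flag overt cytotoxicity.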

[6] = read-out: Interleukin 2 (IL2), IL2 (gene 3558); assay: BSK_BT_xIL2: BioMAP Diversity Plus: BT Assay for Interleukin 2 (IL2) Biomarker Activity (AID 2284245); conditions: primary human B cells with PBMC
Method in brief: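 Secreted IL-2 was read by Luminex xMAP from B cells co-cultured with PBMC (human primary) 24 h post-dosing; activity was analysed as gain of signal relative to DMSO vehicle.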

[7] = read-out: Basic fibroblast growth factor (bFGF), FGF2 (gene 2247); assay: BSK_MyoF_bFGF: BioMAP Diversity Plus: MyoF Assay for Basic fibroblast growth factor (bFGF) Biomarker Activity (AID 2284246); conditions: primary human lung fibroblasts
Method in brief: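 bFGF was measured by ELISA in primary human lung fibroblasts 24 h after chemical addition. Signal was analysed as positive-direction change relative to DMSO baseline.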

[8] = read-out: Collagen IV, COL4A1 (gene 1282); assay: BSK_MyoF_CollagenIV: BioMAP Diversity Plus: MyoF Assay for Collagen IV Biomarker Activity (AID 2284247); conditions: primary human lung fibroblasts
Method in brief: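 Collagen IV quantified by ELISA in human lung fibroblast cultures 24 h after chemical treatment, with DMSO as baseline. Parallel SRB staining (0.1% SRB after TCA fixation, 560 nm) flags overt cytotoxicity.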

[9] = read-out: Monokine induced gamma interferon (MIG), CXCL9 (gene 4283); assay: BSK_KF3CT_MIG: BioMAP Diversity Plus: KF3CT Assay for Monokine induced gamma interferon (MIG) Biomarker Activity (AID 2284248); conditions: primary human keratinocytes with fibroblasts
Method in brief: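 Human keratinocyte plus foreskin fibroblast primary co-culture dosed with test chemical for 24 h; MIG level measured by ELISA and fitted in the positive direction against DMSO as baseline.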

[10] = read-out: Vascular cell adhesion molecule 1 (VCAM1), VCAM1 (gene 7412); assay: BSK_BF4T_VCAM1: BioMAP Diversity Plus: BF4T Assay for Vascular cell adhesion molecule 1 (VCAM1) Biomarker Activity (AID 2284249); conditions: primary human bronchial epithelial cells with fibroblasts
Method in brief: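 Cell-surface VCAM-1 quantified by ELISA after 24 h chemical exposure of human bronchial epithelial/dermal fibroblast co-cultures, with SRB staining in parallel wells for cytotoxicity; DMSO baseline, positive-direction fitting.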

[11] = read-out: Collagen I, COL1A1 (gene 1277); assay: BSK_hDFCGF_CollagenI: BioMAP Diversity Plus: hDFCGF Assay for Collagen I Biomarker Activity (AID 2284250); conditions: primary human foreskin fibroblasts
Method in brief: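 Collagen I quantified by ELISA 24 h after chemical dosing of human dermal fibroblast primary cells, with parallel SRB staining (0.1%, TCA-fixed, 560 nm) for overt cytotoxicity.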

[12] = read-out: Interferon-inducible T-cell alpha chemoattractant (ITAC), CXCL11 (gene 6373); assay: BSK_hDFCGF_ITAC: BioMAP Diversity Plus: hDFCGF Assay for Interferon-inducible T-cell alpha chemoattractant (ITAC) Biomarker Activity (AID 2284251); conditions: primary human foreskin fibroblasts
Method in brief: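 Measured by ELISA, the chemokine level serves as the endpoint in human skin fibroblast primary cultures 24 h after compound addition. Increases relative to DMSO-treated wells define activity.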

[13] = read-out: Plasminogen activator inhibitor-1 (PAI1), SERPINE1 (gene 5054); assay: BSK_KF3CT_PAI1: BioMAP Diversity Plus: KF3CT Assay for Plasminogen activator inhibitor-1 (PAI1) Biomarker Activity (AID 2284252); conditions: primary human keratinocytes with fibroblasts
Method in brief: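 PAI-1 levels quantified by ELISA after 24 h compound exposure of primary human skin keratinocytes co-cultured with fibroblasts. Activity is the gain relative to DMSO; cytotoxicity tracked in parallel cultures via SRB staining.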

[14] = read-out: Monocyte Chemoattractant Protein-1 (MCP1), CCL2 (gene 6347); assay: BSK_IMphg_MCP1: BioMAP Diversity Plus: IMphg Assay for Monocyte Chemoattractant Protein-1 (MCP1) Biomarker Activity (AID 2284253); conditions: primary human endothelial cells with macrophages
Method in brief: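 ELISA readout of MCP-1 at 24 hours in IMphg co-cultures of venular endothelial cells and macrophages, normalised to DMSO; parallel cultures stained with sulforhodamine B for overt cytotoxicity.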

[15] = read-out: Interleukin-8 (IL8), CXCL8 (gene 3576); assay: BSK_KF3CT_IL8: BioMAP Diversity Plus: KF3CT Assay for Interleukin-8 (IL8) Biomarker Activity (AID 2284254); conditions: primary human keratinocytes with fibroblasts
Method in brief: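 Human primary keratinocyte plus foreskin fibroblast co-culture dosed with test chemicals; IL-8 measured by ELISA 24 h after dosing. Activity fitted in the positive direction relative to DMSO negative control.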

[16] = CCTE_Mundy_HCI_Cortical_NOG_NeuronCount: CCTE's Neurite Outgrowth Assay in rat cortical cells for Neuron Count, Mundy Lab (AID 2284236; active = hit-call score of the fitted dose curve at least 0.9, where 1 is the maximum;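 note: neurons counted by imaging betaIII-tubulin and Hoechst stained cortical cells; cells exposed to compound for about 48 hours before fixation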)
Method in brief: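 Read-out: neuron number by high-content imaging of betaIII-tubulin (Alexa Fluor-488) and Hoechst-labelled rat primary cortical cells.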

[17] = CCTE_Mundy_HCI_Cortical_NOG_BPCount: CCTE's Neurite Outgrowth Assay in rat cortical cells for Branch Point Count, Mundy Lab (AID 2284237)
Method in brief: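 Measured 50.33 h after dosing, this morphology endpoint uses rat primary cortical cultures labelled for betaIII-tubulin. Branch points are quantified by high-content imaging, with DMSO as negative control and baseline.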

[18] = CCTE_Mundy_HCI_Cortical_Synap_Neur_Matur_NeuronCount: CCTE's Synaptogenesis and Neurite Maturation Assay in rat cortical cells for Neuron Count, Mundy Lab (AID 2284242; active = hit-call score of the fitted dose curve at least 0.9, where 1 is the maximum)
Method in brief: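 Neuron counts come from automated high-content imaging of Hoechst nuclei and MAP2/synaptophysin immunostaining at DIV 12, with loss of signal judged against DMSO. Cultures of rat cortical cells had glial growth arrested by AraC at DIV 5; chemical exposure began DIV 7.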

Measured: AC50

C=C(C)C(=O)OCC(F)(F)C(F)(F)C(F)(F)F
not listed: [16] | [17] | [18]
inactive: all other assays above

CCN(CC)c1ccc2c(C)cc(=O)oc2c1
inactive: [1] | [2] | [4] | [5] | [6] | [7] | [8]

O=C(O)C(F)(F)C(F)(F)C(F)(F)C(F)(F)C(F)(F)C(F)(F)C(F)(F)C(F)(F)Cl
inactive: [3] | [4] | [6] | [7] | [8] | [10]
active: [1] 19.3 µM | [2] 17.6 µM and 18.3 µM | [5] 50.7 µM and 43.8 µM | [8] 7.89 µM | [9] 45.7 µM and 54.2 µM | [10] 7.26 µM | [12] 29 µM and 36.7 µM | [13] 32.8 µM and 37.8 µM | [14] 48.6 µM | [15] 55.2 µM and 45.8 µM

FC(F)(F)C(F)(F)C(F)(F)C(F)(F)C(F)(F)C(F)(F)C(F)(F)C(F)(F)F
not listed: [11] | [16] | [17] | [18]
inactive: all other assays above

Nc1ccc([N+](=O)[O-])cc1O
inactive: [1] | [2] | [4] | [5] | [6] | [7] | [8]

C=CC/C=C/C/C=C/C/C=C/C
inactive: [1] | [2] | [4] | [5] | [6] | [7] | [8]

N=C(N)C(F)(F)C(F)(F)C(F)(F)C(F)(F)C(F)(F)C(F)(F)C(F)(F)F
inactive: [1] | [2] | [3] | [4] | [5] | [6] | [7] | [8] | [9] | [10] | [13] | [14] | [15]
active: [4] 31.7 µM | [6] 45.7 µM | [12] 57.6 µM and 52.7 µM

CCCCOCCOCCOC(=O)CCCCC(=O)OCCOCCOCCCC
inactive: [1] | [2] | [4] | [5] | [6] | [7] | [8]

CC(CCl)OP(=O)(OC(C)CCl)OC(C)CCl (centres undefined)
not listed: [9] | [10] | [11] | [12] | [13] | [14] | [15]
inactive: all other assays above

O=C(CC(=O)C(F)(F)C(F)(F)F)C(F)(F)F
active: [4] 20.8 µM
inactive: [1] | [2] | [3] | [4] | [5] | [6] | [7] | [8] | [9] | [10] | [12] | [13] | [14] | [15]

OCCCC(F)(F)C(F)(F)C(F)(F)C(F)(F)C(F)(F)C(F)(F)C(F)(F)F
inactive: [3]
active: [1] 49.1 µM and 52.3 µM | [2] 46.9 µM and 52.2 µM | [4] 17.8 µM and 18.5 µM | [5] 37.7 µM and 44.6 µM | [6] 20.5 µM and 33.2 µM | [7] 50.9 µM and 57.8 µM | [8] 49.5 µM and 48.3 µM | [9] 25.7 µM and 54.8 µM | [10] 38.1 µM and 42.2 µM | [12] 13 µM and 11.8 µM | [13] 21.7 µM and 46.1 µM | [14] 52 µM and 24.2 µM | [15] 49.3 µM and 46.4 µM

CCCCCCCOC(=O)c1ccccc1C(=O)OCCCCCCC
active: [4] 12.2 µM | [6] 17.5 µM
inactive: [1] | [2] | [5] | [7] | [8]

CCc1ccc(C(c2ccc(CC)cc2)C(Cl)Cl)cc1
active: [1] 9.01 µM | [2] 8.17 µM | [4] 29.7 µM | [5] 7.07 µM | [6] 30.3 µM | [7] 28.9 µM
inactive: [8]

FC(F)(F)C(F)(F)C(F)(F)CI
inactive: [1] | [2] | [3] | [4] | [5] | [6] | [7] | [8] | [9] | [10] | [12] | [13] | [14] | [15]
active: [12] 220 nM

O=P(O)(O)OCCC(F)(F)C(F)(F)C(F)(F)C(F)(F)C(F)(F)C(F)(F)F
inactive: [1] | [2] | [3] | [4] | [5] | [6] | [7] | [8] | [9] | [10] | [11] | [12] | [13] | [14] | [15]
active: [12] 5830 nM

C=CC(=O)OCC(F)(F)C(F)(F)C(F)(F)C(F)(F)COC(=O)C=C
active: [1] 14.4 µM and 16.6 µM | [2] 12.1 µM and 14.6 µM | [4] 4.17 µM and 2.81 µM | [5] 8.86 µM and 9.38 µM | [6] 11.2 µM and 9.62 µM | [7] 18.2 µM and 14.5 µM | [8] 12.4 µM and 14.3 µM | [9] 21.5 µM and 29.6 µM | [10] 7.96 µM and 10.9 µM | [12] 6.61 µM and 5.23 µM | [13] 23.3 µM and 43 µM | [14] 30 µM | [15] 17.3 µM and 18.9 µM
inactive: [3] | [11]

— PubChem BioAssay (EPA / NIEHS)
